High-throughput results deposited in PubChem by National Center for Advancing Translational Sciences (NCATS).
Compounds with a hit are over-represented: about 0.7% of the library has one in this group of screens.
Vif-A3G inh – qHTS for Inhibitors of Vif-A3G Interactions: qHTS | HeLa A3G-eYFP + Vif (tagged APOBEC3G with the HIV-1 protein that degrades it), YFP fluorescence, overnight | AID 602310, 2012 | 410,000 tested, 0.076% active | Potency, µM (top dose mostly 46.1 µM), for inactives: at the top dose activity, negative = active, hits mostly inhibitors; note: % is set by controls: 0 for no effect and ±100 for the full control effect; nearly all actives have a fitted effect of over 60% in size
Target sequence (Q9HC16 whole entry, looked up): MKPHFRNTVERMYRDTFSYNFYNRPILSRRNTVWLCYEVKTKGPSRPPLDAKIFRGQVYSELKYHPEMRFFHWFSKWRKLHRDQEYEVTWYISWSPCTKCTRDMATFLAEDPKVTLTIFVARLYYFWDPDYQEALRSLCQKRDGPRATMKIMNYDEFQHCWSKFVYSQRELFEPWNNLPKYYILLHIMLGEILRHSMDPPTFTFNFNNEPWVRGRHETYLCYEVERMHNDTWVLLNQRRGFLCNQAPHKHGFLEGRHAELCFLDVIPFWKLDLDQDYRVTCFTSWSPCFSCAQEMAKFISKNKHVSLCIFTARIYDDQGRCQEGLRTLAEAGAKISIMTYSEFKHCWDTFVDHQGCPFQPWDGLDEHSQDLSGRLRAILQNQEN
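HeLa cells stably expressing Vif and C-terminally eYFP-tagged A3G, seeded overnight at 37 deg C, then exposed to compound by pintool overnight at 37 deg C. Rise in yellow fluorescence (Ex 488/Em 500-530, Acumen) marks blocked Vif-driven A3G degradation.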
PINK1 expr mod – A Quantitative High throughput Screen to Identify Chemical Modulators of PINK1 Expression. PINK1 immunofluorescence, high-content cytometry, 24 h. Potency, µM (top dose mostly 76.6 µM), inactives show at the highest dose activation (PINK1 increase), usual class: activators. 410,000 tested, 0.2% active. AID 624263, 2012; active = well fitted activation curve with a large enough effect; inconclusive = small, poorly fitted or top-dose-only effect; cell line not stated here; note: % of control where 0% means no effect; nearly all actives have a fitted effect of over 65% in size
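PINK1 protein, normally rapidly degraded, was detected by immunofluorescence after 24 hour compound treatment of a stable cell line. Titration data (5 concentrations) came from laser-scanning cytometry, with CCCP-treated wells as controls.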
Vif-APOBEC3F blk – qHTS for Inhibitors of Vif-A3F Interactions: qHTS; AID 602313, 2012; HeLa A3F-eYFP + Vif (tagged APOBEC3F with the HIV-1 protein that degrades it), YFP fluorescence increase; Potency, µM (titrated, usually from 46.1 µM), for the others: top-dose activity, negative = active; 390,000 tested, 0.2% active; note: % of control where 0% means no effect; nearly all actives have a fitted effect of over 65% in size
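Fluorescence increase (Ex 488/Em 500-530) after overnight compound treatment at 37 deg C flags inhibition of Vif-driven A3F-eYFP loss in stable HeLa A3F-eYFP/Vif cells seeded overnight beforehand.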
Epigenetic reg – Quantitative High-Throughput Screen for Regulators of Epigenetic Control. murine LDR cells, GFP reporter derepression, 30 h. Potency, µM (series often up to 53.9 µM), inactives show at the top dose GFP activation, usual class: activators. 280,000 tested, 0.2% active; note: % of control where 0% means no effect; nearly all actives have a fitted effect of over 60% in size
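Murine LDR cells bearing a silenced CMV-driven GFP reporter were exposed to compound for 30 h at 37 C. After PBS washes, GFP-positive cells (20-120 um objects) counted by laser-scanning microplate cytometry.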
GLS inhibitor – qHTS for Inhibitors of Glutaminase (GLS) | Glutaminase kidney isoform, mitochondrial (Homo sapiens), O94925 | GLS enzymatic activity, qHTS titration | Potency, µM (top dose mostly 45.5 µM), for the others: top-dose activity change, negative = inhibition, most hits filed as inhibitors | 410,000 tested, 0.21% active; note: % is set by controls: 0 for no effect and ±100 for the full control effect
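hKGA; 45 mM KH2PO4 pH 8.2 + 0.02% Tween-20; cpd via pin tool; 1 mM Gln soln; GluOx/HRP/Amplex Red; RT 30 min; fluor. t0 & final.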
The depositor's hits bear a star; ? = inconclusive; . = no result shown; [ ] = dose if it differs, or a comment. Unless noted, calls come from the whole dose curve; as a rule, active = well fitted curve in the direction sought with a large enough effect; inconclusive = small, poorly fitted or top-dose-only effect, or another doubt; inactive = no such curve, though single readings can be large; an effect the other way counts as inactive or inconclusive. Potency is the fitted concentration of half-maximal effect.

SMILES	Vif-A3G inh	PINK1 expr mod	Vif-APOBEC3F blk	Epigenetic reg	GLS inhibitor
COc1ccc(Cc2c(-c3ccccc3)nc3ccc(Br)cn23)c(C)c1	-27%	32µM*	.	.	5%
CC12CC3CC(C)(C1)CC(C(=O)NC(=S)N1CCOCC1)(C3)C2	10µM*	.	2%	1%	71%
O=[N+]([O-])c1ccccc1C1Nc2cccc3cccc(c23)N1	?	4%	?	?	8.9µM*
CC(O)CNc1nc2c(c(=O)n(Cc3ccc(Br)cc3)c(=O)n2C)n1C (stereo not drawn)	2%	0%	13%	.	20µM*
O=C(CSc1ccc(-c2nc3ccccc3[nH]2)cn1)Nc1ccc(S(=O)(=O)N2CCCC2)cc1	-1%	-4%	0%	0%	6%
CSCC[C@H](NC(=O)[C@@H](Cc1ccc(O[S+](=O)([O-])O)cc1)NC(=O)[C@H](N)CC(=O)O)C(=O)NCC(=O)N[C@@H](Cc1c[nH]c2ccccc12)C(=O)N[C@H](CCSC)C(=O)N[C@H](CC(=O)O)C(=O)N[C@@H](Cc1ccccc1)C(N)=O	.	.	.	.	-14%
O=C(N/N=C/c1cn(-c2cccs2)nc1-c1ccccc1)c1ccccc1Br	-11%	2%	3%	0%	-2%
CCOC(=O)N1CCC(=NNc2nc3ccccc3s2)CC1	0%	1%	-4%	-1%	3%
CO[C@]1(NC(=O)Cc2cccs2)C(=O)N2C(C(=O)O)=CC(COC(N)=O)S[C@H]21 (stereo partly drawn)	.	.	.	.	-25%
COc1ccc2nc3c(c([Si](C)(C)C(C)(C)C)c2c1)Cn1c-3cccc1=O	.	.	.	9%	.
Cc1nnc(NC(=O)c2sc3nc(-c4cccs4)cc(C(F)(F)F)c3c2N)s1	?	-1%	7.1µM*	9%	-2%
CCn1c(C)cc(/C=C2\NC(=O)N(CC(=O)Nc3ccc(F)cc3)C2=O)c1C	0%	1%	5%	25µM*	-18%
COc1cc(/C=C2\SC(=S)N(CC(=O)NC3=NCCS3)C2=O)cc(OC)c1OC	-9%	28µM*	0%	?	0%
COc1ccc(CN2CCOc3ccc(CN4CCC(Oc5cccnc5)CC4)cc3C2)cc1	.	-1%	.	.	.
Cc1cc(=O)oc2cc(O)cc(O)c12	2%	4%	4%	.	9%
Cc1ccccc1C1=C/C(=C(\SS/C(C(=O)c2ccc(OCC(=O)O)c(Cl)c2Cl)=C2\C=C(c3ccccc3C)SS2)C(=O)c2ccc(OCC(=O)O)c(Cl)c2Cl)SS1	4%	35µM*	0%	.	?
CSCCC(NC(=O)[C@H](Cc1c[nH]c2ccccc12)NC(=O)CNC(=O)[C@H](CCSC)NC(=O)[C@H](Cc1ccc(OS(=O)(=O)O)cc1)NC(=O)[C@@H](N)CC(=O)O)C(=O)N[C@@H](CC(=O)O)C(=O)N[C@@H](Cc1ccccc1)C(N)=O (stereo partly drawn)	.	.	.	.	-20%
COCCn1c(C)cc(C2=NNC(=NC3CC3)SC2)c1C	3%	0%	-27%	-1%	-31%
CC1CCCN(c2nc3nonc3nc2Nc2ccccc2F)C1 (stereo not drawn)	-7%	2%	3%	1%	2%
CC(=O)N[C@@H](CSC/C=C(\C)CCC=C(C)C)C(=O)O	.	.	.	6%	.
C=C(C)C(=O)Nc1cccc(C2=NOC3(C2)C[C@@H](C(N)=O)N(C(=O)CCCCC)C3)c1 (stereo partly drawn)	0%	-1%	-1%	-2%	10µM*
CCOC(=O)N1CCN(Cc2ccc3c(c2)CN(C(=O)c2ccc(C#CC(C)(C)O)o2)CCO3)CC1	.	1%	.	.	.
COc1ccc(NC(=O)Cn2c(=O)n(-c3ccccc3)c(=O)c3ccc(C(=O)NCc4ccc5c(c4)OCO5)cc32)cc1	-11%	1%	-7%	24%	-6%
CCN1/C(=C/c2cc[n+](C)cc2)C=Cc2cc(C)ccc21	?	10µM*	13µM*	?	-11%
CC1(C)S[C@H]2C(NC(=O)[C@@H](N)c3ccc(O)cc3)C(=O)N2[C@@H]1C(=O)O (stereo partly drawn)	.	.	.	-1%	14µM*
SMILES	Vif-A3G inh	PINK1 expr mod	Vif-APOBEC3F blk	Epigenetic reg	GLS inhibitor
COc1ccc2c(c1)c1nc3ccccc3nc1n2CC(=O)OC(C)C	-18%	?	25µM*	?	-5%
NC(=S)n1[nH]c(-c2ccc([N+](=O)[O-])cc2)c(N=Nc2ccc(O)cc2)c1=O	0%	1%	-2%	3%	21%
CN1/C(=C/c2cccc[n+]2C)Sc2ccccc21	?	18µM*	?	.	1%
O=C(NCCO)c1cn(C2CCN(Cc3c(F)cccc3Cl)CC2)nn1	.	1%	.	.	.
CCOC(=O)CC1C(=O)NCCN1c1nc2ccc(C)cn2c(=O)c1/C=C1\SC(=S)N(CC(C)C)C1=O (stereo not drawn)	?	24%	?	3.5µM*	-2%
CCCOCc1cc(CN2CCN(c3cccc(Cl)c3)CC2)c(O)c2ncccc12	-3%	?	?	?	1%
Cc1cccc(CN2C[C@H](Sc3ccccn3)C[C@H]2C(=O)Nc2ccc3sc(C)nc3c2)c1	.	-1%	.	.	.
Cc1nc(C(=O)N(Cc2cc3ccc(F)cc3nc2N2CCC(O)CC2)CC2CCCO2)cs1 (stereo not drawn)	.	1%	.	.	.
N#C/C(=C\c1ccccc1[N+](=O)[O-])C(=O)NCc1ccccc1	-6%	9%	13µM*	1%	3%
CCc1ccc(NCc2cc3cc4c(cc3n(CC(=O)Nc3ccccc3C)c2=O)OCCO4)cc1	1%	-1%	7%	6%	11µM*
CC(=O)c1ccc(F)c(-c2cc(C)cc3c2OC(CNC(=O)C2CCCCN2C)C3)c1 (stereo not drawn)	.	1%	.	.	.
CCCCCCC[n+]1ccc(/C=C/c2c(C)[nH]c3ccccc23)c2ccccc21	9%	.	.	.	.
Cc1cc(C)cc(NC(=O)Oc2ccccc2N2CCCCC2)c1	0%	1%	5%	-1%	10µM*
CN(C)CCN(C(=O)/C=C/c1cccs1)c1nc2c(F)cc(F)cc2s1	-18%	-2%	11µM*	1%	16%
O=c1nc(/C=C/c2ccc(O)c(O)c2)oc2ccccc12	1%	2%	6%	0%	5.6µM*
Cc1nnc(N2C(=O)c3cccc4c([N+](=O)[O-])ccc(c34)C2=O)s1	?	4%	28µM*	.	-2%
COc1cccc(Nc2ncc3nc(-c4cc(F)cc(F)c4)c(=O)n(CCC#N)c3n2)c1	.	1%	.	.	.
CC(C)C[C@@H](CNCC(=O)[C@H](Cc1c[nH]c2ccccc12)NC(=O)c1[nH]cnc1C(=O)N[C@H](CN)CC(C)C)NC(=O)c1nc[nH]c1C(=O)N[C@@H](CC(=O)O)C(=O)O	-3%	1%	6%	.	8.9µM*
O=C(Nc1cccc(OCc2cc(=O)n3c4c(sc3n2)CCCC4)c1)c1ccc(F)cc1	-2%	17%	-20%	25µM*	4%
Cc1n[nH]c(=S)n1/N=C/c1ccc(OCc2ccc(Cl)cc2Cl)cc1	2%	7%	-2%	-2%	-9%
CCOC(=O)C1=C(O)/C(=C/c2ccc(-c3ccccc3C(=O)O)o2)SC1=Nc1ccc(C)cc1	-10%	0%	?	4%	?
Nc1c(C(=O)Nc2nccs2)sc2nc(-c3cccs3)cc(C(F)(F)F)c12	8.9µM*	?	?	?	1%
O=c1[nH]c2ccccc2nc1/C=C(\O)c1cccs1	?	?	10µM*	22µM*	4%
OC1(c2cccnc2)CCN(Cc2ccc3c(c2)CN(Cc2cc4ccccc4s2)CCO3)CC1	.	-1%	.	.	.
Cc1cc(C(=O)Nn2c(C3CCCCC3)nc3ccccc3c2=O)ccc1[N+](=O)[O-]	-15%	16µM*	-1%	-2%	1%
COc1ccccc1C1CN(CCNC(=O)c2ccc3c(c2)OCCO3)Cc2ccccc2O1 (stereo not drawn)	.	1%	.	.	.
Cc1cc(C)c(S(=O)(=O)c2ccccc2)c(Cl)n1	0%	-1%	1%	-2%	-21%
